Here are results for 40 molecules from PubChem BioAssay (Tox21).

SMILES strings stand for the structures. Results filed as inconclusive are left out. A call without a number means that no potency is given here. Values without a mark were called inactive. The source made the active and inactive calls. Calls come from the whole dose curve; as a rule, active = well fitted inhibition curve with a large enough effect in the repeat runs; inconclusive = weak or mixed curves; inactive = no such curve, though single readings can be large or run the other way.
Potency is the fitted concentration of half-maximal effect.

Sequence of Cytochrome P450 3A4 (Homo sapiens) (P08684 whole entry, looked up): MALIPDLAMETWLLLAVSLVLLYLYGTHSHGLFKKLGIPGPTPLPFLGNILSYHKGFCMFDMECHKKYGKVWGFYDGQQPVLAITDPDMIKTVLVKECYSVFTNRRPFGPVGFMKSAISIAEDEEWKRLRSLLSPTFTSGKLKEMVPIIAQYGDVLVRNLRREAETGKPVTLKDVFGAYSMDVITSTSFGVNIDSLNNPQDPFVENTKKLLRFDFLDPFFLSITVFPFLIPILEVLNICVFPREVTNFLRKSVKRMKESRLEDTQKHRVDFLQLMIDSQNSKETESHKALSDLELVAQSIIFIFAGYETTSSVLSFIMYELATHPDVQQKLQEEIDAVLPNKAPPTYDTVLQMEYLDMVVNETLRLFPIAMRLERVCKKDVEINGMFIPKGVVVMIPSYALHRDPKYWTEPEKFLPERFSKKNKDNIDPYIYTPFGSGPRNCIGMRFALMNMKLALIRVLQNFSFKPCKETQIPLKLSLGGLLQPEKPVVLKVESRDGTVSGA

The test concerns the target Cytochrome P450 3A4 (Homo sapiens) (UniProt P08684). In words: Cytochrome P450 Family 3 Subfamily A Member 4 (CYP3A4) small molecule antagonists: luciferase reporter qHTS assay (AID 1671201). Note: nearly all actives have a fitted effect of over 50% in size. Conditions: P450-Glo CYP3A4 enzyme, luciferin luminescence, 1 h; series mostly up to 115 µM. From the text:
National Center for Advancing Translational Sciences [NCATS]
U.S. Environmental Protection Agency [EPA]
National Institutes of Environmental Health Sciences [NIEHS]
National Toxicology Program [NTP]
U.S. Food and Drug Administration [FDA]
Cytochrome P450 (CYP) enzymes are membrane-bound hemeproteins that play a key role in metabolism of drugs and xenobiotics. Evaluation of the effect of chemicals on CYP isozymes is useful to minimize the adverse drug reactions and toxicities in drug development process. Tox21 chemicals were tested for their effect on CYP enzyme activities by using P450-Glo (TM) screening systems (Promega Corporation, Madison, WI). These systems provide a luminescent method containing proluciferin substrates and are converted to luciferin products by CYP isozymes. The luciferin products formed are detected with a luciferin detection reagent, and the amount of light produced is proportional to CYP activity. P450-Glo (TM) CYP3A4 screening system (Catalog. No. V9910) was used to detect the compounds that interfere in CYP3A4 activity. The positive control compound used for CYP3A4 assay is ketoconazole (Sigma-Aldrich, St. Louis, MO).
Tox21 Assay Protocol Summary:
Two ul of enzyme-substrate mix was dispensed into medium binding white/solid 1536-well plates (Greiner Bio-One North America Inc., Monroe, NC) using a BioRaptr Flying Reagent Dispenser (FRD, Beckman Coulter, Brea, CA). Compounds dissolved in DMSO and positive control (ketoconazole) were transferred to the assay plates at 23 nl using a Pintool station (Wako, San Diego, CA). The assay plates were incubated at room temperature for 10 min. Then 2 ul of NADPH regeneration solution was added to each well of the assay plates using an FRD and incubated at room temperature for 1 h. The reaction was stopped by adding 4 ul of detection reagent using an FRD and after 20 min incubation at room temperature the luminescence signal was measured using a ViewLux plate reader (Perkin Elmer, Shelton, CT). Data were expressed as relative luminescence units.
`CC(C)CCCCCCOC(=O)c1ccc(C(=O)OCCCCCCC(C)C)c(C(=O)OCCCCCCC(C)C)c1`: the Potency result is “inactive”. In the case of `N#CCCNCCC#N`, the Potency result was “inactive”. On the same count and under the same terms, the value for `C[C@H](CCC(=O)O)[C@H]1CC[C@H]2[C@@H]3[C@H](O)C[C@@H]4C[C@H](O)CC[C@]4(C)[C@H]3CC[C@]12C` was “inactive”. Consider `C=CCCCCCC`, for which the Potency entry was “inactive”. Same read-out and setting: the value for `NC1CCN(c2nc3c(cc2F)c(=O)c(C(=O)O)cn3-c2ccc(F)cc2F)C1` (stereo not given) was “inactive”; that for `CCCCCCCC/C=C\CCCCCCCC(N)=O` was “inactive”; that for `C1CCC2OC2C1` (stereo not given) was “inactive”. In the case of `Cl/C(=C\n1cncn1)c1ccc(Cl)cc1Cl`, the Potency result was “inactive”.

Take `CCCCCCCCCC(=O)OCC`: the Potency entry was “inactive”. As for `CC(=O)O[C@@H]1C(=O)O[C@@H]2[C@H]1OC(=O)[C@@H]2OC(C)=O`, the Potency result is “inactive”. Still for that read-out and setting: then `O=c1[nH]cnc2ccccc12`, with “inactive”; and `CC(=O)Nc1ccc(/C=N/NC(N)=S)cc1`, with “inactive”. `CCN1CCC[C@H]1CNC(=O)c1c(OC)ccc(Br)c1OC`: the Potency entry was “inactive”. On the same count and under the same terms, the value for `Cn1c(=O)c2c(ncn2CC(O)CO)n(C)c1=O` (stereo not given) was “inactive”; that for `Cc1ccc(C)o1` was “inactive”.

`COC(Cc1ccccc1)OC`: the Potency result was “inactive”. Take `COCCCCCCCCOCCC[Si](C)(O[Si](C)(C)C)O[Si](C)(C)C`: the Potency was 3.56 µM (active). For `CCCCOc1cc(C(=O)OCCN(CC)CC)ccc1N`, the Potency entry was “inactive”. Turning to `ClC(Cl)(Cl)c1ccc(C(Cl)(Cl)Cl)cc1`, the Potency result is “inactive”. Regarding `c1ccc(CNCc2ccccc2)cc1`, the Potency entry is “inactive”. For the molecule `CN1CCC(=C2c3ccccc3CCc3sccc32)CC1`, the Potency entry was “inactive”. The same measure, in the same setting: then `Cc1ccccc1N=Nc1ccc(N=Nc2c(O)ccc3ccccc23)c(C)c1`, with “inactive”; and `O=C(/C=C/c1ccc(O)c(O)c1)O[C@@H]1C[C@](O)(C(=O)O)C[C@@H](O)[C@H]1O`, with “inactive”; and `CCCCOC(=O)/C=C\C(=O)OCCCC`, with “inactive”.

With `NC(N)=N/N=C/c1c(Cl)cccc1Cl`, the Potency result was “inactive”. As to `O=C(Cl)c1ccc([N+](=O)[O-])cc1`, the Potency result was “inactive”. In the case of `CCCCCCCCCCCCCCCCCBr`, the activity change, negative = inhibition was 1.19% [at 23.6 µM]. For `CCCCCCCCCCCCCCCBr`, the Potency entry was “inactive”. Take `CCOc1cc(OCC)c(C(=O)CCC(=O)O)cc1OCC`: the Potency result was “inactive”.

For the molecule `Oc1ccc(Cc2ccccc2)cc1`, the Potency result was “inactive”. Regarding `Cn1c(NCCN(CCO)CCCc2ccc([N+](=O)[O-])cc2)cc(=O)n(C)c1=O`, the Potency entry is “inactive”. Same read-out and setting: then `CC[C@H](C)[C@H](N)C(=O)O`, with “inactive”; and `Nc1cnn([C@@H]2O[C@H](CO)[C@@H](O)[C@H]2O)c(=O)n1`, with “inactive”; and `CCCCOc1ccc(CC(=O)NO)cc1`, with “inactive”. Still for that read-out and setting: then `CCOC(=O)C1=NN(c2ccccc2)C(=O)C1`, with “inactive”; and `CCCCCC/C=C/C=O`, with “inactive”; and `N[C@H]1C(O)O[C@H](CO)[C@H](O)[C@@H]1O` (stereo not given in full), with “inactive”. Take `CC(=O)OCCc1ccccc1`: the Potency entry was “inactive”. With `CC(C(=O)O)c1ccc(-c2ccccc2)c(F)c1` (stereo not given), the Potency entry was “inactive”. With `CC(C)c1ccc2c(C(C)C)cc(C(C)C)c(S(=O)(=O)O)c2c1`, the Potency entry was “inactive”.
